In PubChem BioAssay (Tox21):
Results filed as inconclusive are left out. Calls of active or inactive are those of the source.

Molecular target: Glucocorticoid receptor (Homo sapiens) (UniProt P04150)
Experiment: qHTS assay to identify small molecule agonists of the glucocorticoid receptor (GR) signaling pathway (AID 720691; active = well fitted activation curve with a large enough effect in the signal ratio in the repeat runs, not every such curve was filed as active; the % refers to the signal ratio)
Details: GR-bla HeLa, beta-lactamase reporter ratio, 18 h; series mostly up to 62.4 µM; activation: at the top concentration
Method in brief: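 Steps: seed GR-bla HeLa cells, incubate 4 h at 37 C/5% CO2; pin-transfer DMSO-dissolved compounds; incubate 18 h at 37 C; add LiveBLAzer B/G FRET substrate; after 2 h at room temperature, measure fluorescence.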
% is scaled to controls: 0 for no effect and ±100 for the full control effect.

Chain of Glucocorticoid receptor (Homo sapiens) (P04150 whole entry, looked up): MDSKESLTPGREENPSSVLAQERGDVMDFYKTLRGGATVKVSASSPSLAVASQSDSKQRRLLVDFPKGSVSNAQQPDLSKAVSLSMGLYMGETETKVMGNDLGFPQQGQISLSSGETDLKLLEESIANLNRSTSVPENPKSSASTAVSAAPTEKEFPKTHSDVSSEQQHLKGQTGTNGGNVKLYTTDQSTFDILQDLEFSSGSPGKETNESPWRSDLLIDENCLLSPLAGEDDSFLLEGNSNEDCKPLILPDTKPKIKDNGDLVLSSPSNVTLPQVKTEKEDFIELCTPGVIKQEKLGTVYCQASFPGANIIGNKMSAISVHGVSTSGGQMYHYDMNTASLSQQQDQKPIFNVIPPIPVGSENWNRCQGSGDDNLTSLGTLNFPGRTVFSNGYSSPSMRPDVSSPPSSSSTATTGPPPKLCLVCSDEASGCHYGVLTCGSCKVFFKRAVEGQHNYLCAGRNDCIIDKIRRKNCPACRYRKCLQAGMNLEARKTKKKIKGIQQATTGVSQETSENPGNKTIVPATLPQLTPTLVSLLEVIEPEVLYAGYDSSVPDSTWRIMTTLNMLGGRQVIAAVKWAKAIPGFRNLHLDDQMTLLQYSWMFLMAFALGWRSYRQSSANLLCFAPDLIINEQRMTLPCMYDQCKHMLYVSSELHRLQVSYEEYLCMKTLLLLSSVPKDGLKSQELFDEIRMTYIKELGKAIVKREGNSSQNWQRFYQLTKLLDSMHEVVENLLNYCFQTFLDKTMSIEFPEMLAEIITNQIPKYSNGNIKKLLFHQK

Row | SMILES | activation
1 | CC1CCc2c(N3CCC(O)CC3)c(F)cc3c(=O)c(C(=O)O)cn1c23 (configuration not stated) | -0.36% (inactive)
2 | Cc1ccc(C(C)NC(=O)[C@@H](NC(=O)OC(C)C)C(C)C)cc1 (some centres not stated) | -3.19% (inactive)
3 | CN(C)CC/C=C1/c2ccccc2COc2ccc(CC(=O)O)cc21 | 4.57% (inactive)
4 | Cc1cc(C)c(C(=O)O)c(C)c1 | 0.47% (inactive)
5 | CC1c2ccccc2CN1NC(=O)c1ccc(Cl)c(S(N)(=O)=O)c1 (configuration not stated) | -2.63% (inactive)
6 | C=C(C)c1cccc(C(C)(C)N=C=O)c1 | 3.44% (inactive)
7 | C=CCCCCCCCC | 0.739% [at 79.2 µM] (inactive)
8 | CC(C)=CCC[C@@](C)(O)[C@H]1CC=C(C)CC1 | 2.9% (inactive)
9 | CCC(=O)c1c(O)cc(O)cc1O | -1.82% (inactive)
10 | Nc1nc(-c2ccccc2)c(Br)c(=O)[nH]1 | -2.75% (inactive)
11 | O=C1c2ccccc2C(=O)c2cc(Cl)ccc21 | -4.3% [at 6.9 µM] (inactive)
12 | CC(C)Nc1ccccc1 | -1.34% (inactive)
13 | OC[C@@H](O)C(O)[C@@H](O)CO (some centres not stated) | 0.0259% [at 79.2 µM] (inactive)
14 | O=C1CCCCO1 | 5.8% (inactive)
15 | CCCCOC(=O)[C@H](C)O | -1.08% (inactive)
16 | Cn1c(=O)c2[nH]c(Br)nc2n(C)c1=O | 1.06% (inactive)
17 | CC1=NN(c2ccc(S(=O)(=O)O)cc2)C(=O)C1 | -4.35% (inactive)
18 | O=C1OCCO1 | -0.567% [at 79.2 µM] (inactive)
19 | CC1OCCC1=O (configuration not stated) | -1.66% (inactive)

Molecular target: Glucocorticoid receptor (Homo sapiens) (UniProt P04150)
Experiment: qHTS assay to identify small molecule antagonists of the glucocorticoid receptor (GR) signaling pathway (AID 720692; active = well fitted inhibition curve with a large enough effect in the signal ratio in the repeat runs, not every such curve was filed as active; the % refers to the signal ratio)
Details: GR-bla HeLa, beta-lactamase FRET ratio, dexamethasone-stimulated, 18 h; series mostly up to 58.5 µM; activity change, negative = inhibition: at the top concentration
Method in brief: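 Antagonism was scored as loss of dexamethasone-driven (5 nM final) reporter signal in HeLa cells bearing a glucocorticoid response element–beta-lactamase construct, after 18 h compound exposure at 37 C and 2 h FRET substrate loading.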

Row | SMILES | activity change, negative = inhibition
20 | CC1CCc2c(N3CCC(O)CC3)c(F)cc3c(=O)c(C(=O)O)cn1c23 (configuration not stated) | -2.63% (inactive)
21 | Cc1ccc(C(C)NC(=O)[C@@H](NC(=O)OC(C)C)C(C)C)cc1 (some centres not stated) | -4.54% (inactive)
22 | CN(C)CC/C=C1/c2ccccc2COc2ccc(CC(=O)O)cc21 | -4.82% (inactive)
23 | Cc1cc(C)c(C(=O)O)c(C)c1 | -0.44% (inactive)
24 | CC1c2ccccc2CN1NC(=O)c1ccc(Cl)c(S(N)(=O)=O)c1 (configuration not stated) | 5.1% (inactive)
25 | C=CCCCCCCCC | 2.11% [at 78.9 µM] (inactive)
26 | CC(C)=CCC[C@@](C)(O)[C@H]1CC=C(C)CC1 | -6.23% (inactive)
27 | CN(C)CCCCl | -10.8% [at 78.9 µM] (inactive)
28 | CCC(=O)c1c(O)cc(O)cc1O | -12.3% (inactive)
29 | O=C1c2ccccc2C(=O)c2cc(Cl)ccc21 | -15.1% [at 7.04 µM] (inactive)
30 | CC(C)Nc1ccccc1 | -6.72% (inactive)
31 | OC[C@@H](O)C(O)[C@@H](O)CO (some centres not stated) | -8.25% [at 78.9 µM] (inactive)
32 | O=C1CCCCO1 | -12.3% (inactive)
33 | CCCCOC(=O)[C@H](C)O | -2.88% (inactive)
34 | Cn1c(=O)c2[nH]c(Br)nc2n(C)c1=O | 2.24% (inactive)
35 | Cc1ccnc(N)c1 | 0.823% (inactive)
36 | Cc1cccc(Cl)c1 | -0.481% (inactive)
37 | [O]=[Mo](=[O])=[O] | -4.51% [at 27 µM] (inactive)
38 | CC1=NN(c2ccc(S(=O)(=O)O)cc2)C(=O)C1 | 2.01% (inactive)
39 | C/C(CC(C)C)=N\O | 5% (inactive)
40 | C=CCCCC | -3.4% [at 78.9 µM] (inactive)
41 | CC(CO)(CO)CO | -0.741% [at 78.9 µM] (inactive)
42 | CC1OCCC1=O (configuration not stated) | 10.6% (inactive)
